# Compound activity (PubChem)
# Rows were chosen to be rich in hits. Some 7.6% of all compounds tested hit in one or more screens of this group.
# KB-V1 cytotox: KB-V1 MDR subline cytotoxicity; KB-V1 MDR cells viability, CellTiter-Glo, 72 h; Potency, µM (doses to about 46.1 µM), usual class: cytotoxic; 400,000 compounds, 3.4% hits; also: nearly all actives have a fitted effect of over 60% in size
#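 Luminescent ATP read-out (CellTiter-Glo, 10 min) measures survival of drug-selected KB-V1 MDR cells after 72 h, 37 degrees C compound exposure. Medium: phenol-red-free DMEM, 10% FBS. Values from fitted concentration-response curves.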
# MCF10A rerep: inducers of DNA re-replication in MCF 10A breast cells; 350,000 compounds, 2.9% hits; Potency, µM (top dose mostly 46.1 µM), usual class: activators; MCF 10A DNA re-replication, Hoechst nuclear intensity, 48 h; AID 624296; also: nearly all actives have a fitted effect of over 50% in size
# KB-3-1 tox: kills parental KB-3-1 adenocarcinoma cells. Potency, µM (series often up to 46.1 µM), actives largely listed as cytotoxic. 400,000 compounds, 1.4% hits. KB-3-1 viability, CellTiter-Glo ATP luminescence, 72 h; also: nearly all actives have a fitted effect of over 60% in size
#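 Cells are dispensed, compounds pinned in, plates held at 37 °C for 72 h, then CellTiter-Glo is added and luminescence read after 10 minutes. Cell line: parental KB-3-1 in phenol-red-free DMEM, 10% FBS.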
# SW480 rerep: induces DNA re-replication in SW480 colon adenocarcinoma cells; 340,000 compounds, 1.8% hits; SW480 DNA re-replication, Hoechst DNA content imaging, 48 h; Potency, µM (series often up to 46.1 µM), usual class: activators; also: nearly all actives have a fitted effect of over 55% in size
#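 DNA re-replication was detected as more nuclei of elevated Hoechst intensity after 48 hr exposure to compound (23 nL pinned per well of 250 cells).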
# KCNH2 3.1 block: KCNH2 3.1 (human) potassium channel inhibition. U2OS KCNH2 3.1, thallium flux FluxOr; hits give low values. activity change, % (tested at about 1.8 µM). 340,000 compounds, 0.95% hits. AID 720553;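 active = maximum activity change below -70%; inconclusive = maximum activity change from -70% to -50%; inactive = maximum activity change above -50%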;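 also: thallium influx rate constant from kinetic fluorescence after stimulation buffer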
#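 Normalized rate constant (relative to positive and negative DMSO controls) derived from a 2 min kinetic fluorescence read after stimulation; U2OS cells expressing the 3.1 isoform via virus at 1.77 x 10^8 /mL.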
# KCNH2 WT inh: inhibitors of human wildtype KCNH2 potassium channel; activity change, % at 1.84 µM; 340,000 compounds, 0.37% hits; U2OS, BacMam KCNH2, thallium flux FluxOr; hits give low values; Q12809; AID 720551;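 active = maximum activity change below -70%; inconclusive = maximum activity change between -70% and -50%; inactive = maximum activity change above -50%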
#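 U2OS cells were transduced with wild-type KCNH2 virus (2.03 x 10^8 / mL) for 4 h at room temperature, then cultured overnight at 37 C. Thallium flux was read with FluxOr dye. Rate constants were normalized to DMSO controls.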
# A number is an active result; 0 = inactive; ? = inconclusive; - = no result given; ! = not confirmed by another sample; [ ] = dose if it differs, or a comment. Unless noted, calls follow the shape of the dose curve; as a rule, active = well fitted curve in the direction sought with a large enough effect; inconclusive = small, poorly fitted or top-dose-only effect, or another doubt; inactive = no such curve, though single readings can be large; an effect the other way counts as inactive or inconclusive.
SMILES,KB-V1 cytotox,MCF10A rerep,KB-3-1 tox,SW480 rerep,KCNH2 3.1 block,KCNH2 WT inh
O=C(Nc1ccc(S(=O)(=O)N2CCOCC2)cc1)c1ccc2c(c1)S(=O)(=O)c1ccccc1C2=O,0,0,0,0,0,0
O=C1Nc2ccccc2CCC1Sc1nnc(-c2ccc(Cl)cc2)s1 (stereo not given),18µM,0,21µM,0,-72,0
Brc1ccc(-c2ccc(/C=N/Nc3nc4ccccc4[nH]3)o2)cc1,0,11.6µM,0,5.8µM,0,-
COc1ccc([C@H]2[C@H](C(=O)OC(C)(C)C)N3N=Cc4ccccc4C3C23C(=O)c2ccccc2C3=O)c(OC)c1 (stereo not given in full),?,0,?,?,0,0
CCn1c(=O)n(-c2ccc3c(c2)OCO3)c2nc(-c3ccc(C(C)C)cc3)nc(C(N)=O)c21,0,-,0,-,-,-
Cc1ccc(Cl)cc1NS(=O)(=O)c1cc2c(cc1F)NC(=O)CC2,0,-,0,-,-,-
COC(=O)C1=CN(c2ccc(OC)cc2)C(N)=C(C#N)C1c1cccc2ccccc12 (stereo not given),?,-,18µM,-,-,-
CCOc1ccc(S(=O)(=O)N(C)CC(=O)NCc2ccc3c(c2)OCO3)cc1,0,0,0,0,0,0
Clc1ccc2nnnc(-c3ccccc3)c2c1,10.3µM,3.26µM,2.59µM,?,0,0
CC(C)CN(CC(C)C)c1ccc(/C=N/n2cnnc2)cc1[N+](=O)[O-],21µM,?,?,0,0,0
CCC(=O)N1CCCN(S(=O)(=O)c2ccc(C)cc2)C1c1ccc(OC)cc1 (stereo not given),?,?,0,0,0,0
CSc1ccccc1NC(=O)CN(C)CC(=O)c1c(C)[nH]c2ccccc12,20.6µM,0,0,0,0,0
COC(=O)CSc1ncnc2scc(-c3ccccc3)c12,0,0,0,?,0,0
O=C(CN1CCN(S(=O)(=O)c2ccccc2)CC1)Nc1ccccc1C(=O)c1ccccc1,3.7µM,0,?,0,0,0
O=c1oc2ccccc2cc1-c1nc2c(s1)CCCC2,?,1.2µM,?,1.2µM,-87,0
O=C(CSc1n[nH]c(=O)n1C1CC1)Nc1cc(Cl)ccc1Oc1ccccc1,16µM,?,0,0,0,0
Cc1ccc(C(=O)Nc2ccc3c(c2)OCCO3)o1,20.6µM,0,0,0,0,0
Cc1sc2nc(SCC(=O)C(C)(C)C)n(Cc3ccco3)c(=O)c2c1C,2.6µM,5.8µM,?,5.8µM,0,0
c1ccc(-c2cc(-c3nc4ccccc4[nH]3)c3ccccc3n2)cc1,16µM,?,16µM,0,0,0
COc1ccc(C)cc1S(=O)(=O)NCC(c1ccc2c(c1)OCO2)N1CCN(C)CC1 (stereo not given),0,0,0,0,0,0
CCCCCN=Cc1c(C)[nH]n(-c2nc3ccccc3s2)c1=O,2.3µM,0,2.6µM,0,0,0
CCOC(=O)c1c2c(n(-c3ccc(OC)cc3)c1C)C(=O)C(=O)c1ccccc1-2,?,3.26µM,?,5.8µM,0,0
COc1ccc(/C=C/c2ccnc3ccccc23)c(OC)c1,0,-,?,-,-,-
COc1ccc(N2CCN(CC(=O)c3ccc(Cl)cc3)CC2)cc1,?,18µM,0,0,0,0
Cc1nc(N/N=C/c2ccccn2)sc1C,?,?,26µM,21µM,0,0
SMILES,KB-V1 cytotox,MCF10A rerep,KB-3-1 tox,SW480 rerep,KCNH2 3.1 block,KCNH2 WT inh
CCCCn1cnc2c(c(-c3ccccc3)c(-c3ccccc3)n2Cc2ccco2)c1=N,0,0,0,0,0,0
COc1cccc(C2CC(=O)Nc3cc4c(cc32)CCC4)c1 (stereo not given),5.8µM,5.2µM,7.3µM,8.2µM,0,0
Cc1ccc(NC(=S)N(Cc2ccc(Br)cc2)Cc2ccc(C(=O)O)cc2)cc1C,0,0,0,0,0,0
Cc1ccc(C(=O)NC(=S)Nc2ccccc2N2CCCC2)cc1[N+](=O)[O-],0,2.59µM,0,0,0,0
CC(C)(C)c1ccc(-c2nc(NCc3cccnc3)c3ccccc3n2)cc1,?,13µM,0,0,-,0
COc1ccc(NC(=O)C2(C)Cc3c(-c4ccc5c(c4)OCO5)ccnc3O2)cn1 (stereo not given),12µM,-,5.8µM,-,-,-
COc1ccc(-n2sc3c(c2=S)-c2cc(OC)ccc2NC3(C)C)cc1,0,0,0,0,0,0
CCn1c(=O)cc(SCC(=O)Nc2ccc(C)cn2)c2ccccc21,?,10µM,0,?,0,0
Cc1ccc(-c2nnn(CC(=O)N(CC(=O)NCc3ccccc3)c3cccc(C)c3C)n2)o1,0,0,0,0,0,0
COc1cccc2c1C(CO)N1C(C#N)C3CC(C(=O)O)C(C1C2)N3C (stereo not given),0.21µM,0,0.026µM,0.92µM,0,0
CC1(C(=O)c2ccccc2)C2c3c(ccc4ccccc34)OC(=O)C21C(=O)N1CCOCC1 (stereo not given),0,0,0,0,-,0
COc1cc(C=C2CCCC(=Cc3ccc(OCC4CO4)c(OC)c3)C2=O)ccc1OCC1CO1 (stereo not given),?,-,?,-,0,0
CC(C)CCNS(=O)(=O)c1cc2c3c(c1)CCN3C(=O)CC2,0,0,0,0,0,0
COc1cc(NC(=O)c2nccnc2N)cc(C(=O)Nc2cccc(C(F)(F)F)c2)c1,0,0,0,0,0,0
COc1ccc(C(=O)CCN2CCN(c3ccccc3F)CC2)cc1,0,5.8µM,0,?,0,0
O=C(/C=C/c1ccccc1)c1c[nH]c2ccccc12,0,0,0,?,0,0
COc1ccc(S(=O)(=O)N2CCCCCC2)cc1N(C)S(=O)(=O)c1ccc(Cl)cc1,20.6µM,0,0,0,?,0
O=C(O)COc1ccccc1/C=N/Nc1ccc(S(=O)(=O)Nc2ccc(Cl)cc2)cc1[N+](=O)[O-],0,0,0,0,0,0
Cc1ccc(C)c(C(=O)c2c(N)c(-c3nc(-c4ccc5c(c4)OCO5)cs3)c3ccccn23)c1,0,-,0,-,-,-
Cn1ncc(Br)c1C(=O)N1CCc2ccccc21,?,0,0,0.52µM,0,0
Cc1onc(-c2ccccc2)c1C(=O)N/N=C/c1ccc([N+](=O)[O-])s1,?,?,0,?,0,0
COc1cc(C2CC(=O)N(c3ccc(C)cc3)C(=O)C2)cc(OC)c1OC,4.6µM,6.5µM,4.6µM,3.7µM,0,0
NC(=O)c1ccc(-c2nnn(CC(=O)N(C3CCCC3)C3CCS(=O)(=O)C3)n2)cc1 (stereo not given),0,0,0,0,0,0
Cc1onc(-c2ccccc2Cl)c1C(=O)OCC(=O)Nc1cccc(S(=O)(=O)N2CCOCC2)c1,?,0,0,?,0,0
